In the supplement of paper PMC8975748:
Structures can show the parent of a compound that is named as a salt. ± gives the standard deviation of the averaged measurements.

Assays:
[1] = test system: Saccharomyces cerevisiae BY4741 SeMeCo community; assay: mean cell size (pixel area) (pixels); higher = larger cells; settings: 10 µM; 24 h; SM minimal medium
Method in brief: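 Mean cell pixel area per well was measured in a four-plasmid fluorescent community of Saccharomyces cerevisiae BY4741, where every plasmid complements one auxotrophy and carries a fluorescent marker. Cells from an overnight preculture at OD600 = 1.0 were diluted to OD600 = 0.3 and dispensed at 70 µl into 384-well plates acoustically predosed with drug to a final 10 µM in SM medium. Incubation lasted 24 h, followed by paraformaldehyde fixation, automated confocal imaging and analysis in Harmony. Reported figures are averaged over 3 replicates. Same SeMeCo high-content imaging drug screen: Selleck FDA-approved drugs at 10 µM, 24 h in SM medium, 384-well plates, 3 replicates.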

[2] = test system: Saccharomyces cerevisiae BY4741 SeMeCo community; assay: z-score of prototroph abundance vs DMSO median; higher = larger share of this subpopulation than in DMSO controls; settings: 10 µM; 24 h; SM minimal medium; subpopulation (auxotrophy): Prototroph
Method in brief: (§1)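 Cells of a Saccharomyces cerevisiae BY4741 community, carrying four plasmids that each restored one auxotrophy and encoded a distinct fluorescent protein, were pre-grown overnight to OD600 1.0 and diluted to 0.3. A 70 µl volume was added to 384-well plates acoustically predosed with library drugs (10 µM final) and grown 24 h in minimal SM medium. After paraformaldehyde fixation, automated confocal microscopy was used, with single-auxotroph fluorescent strains for thresholds and autofluorescence correction. The abundance of each subpopulation was scored as a z-score against the vehicle-well median.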

[3] = test system: Saccharomyces cerevisiae BY4741 SeMeCo community; assay: z-score of subpopulation abundance vs DMSO median, subpopulation auxotrophic for M; higher = larger share of this subpopulation than in DMSO controls; settings: 10 µM; 24 h; SM minimal medium; subpopulation (auxotrophy): M
Method in brief: as §1

[4] = test system: Saccharomyces cerevisiae BY4741 SeMeCo community; assay: z-score of subpopulation abundance vs DMSO median, subpopulation auxotrophic for L; higher = larger share of this subpopulation than in DMSO controls; settings: 10 µM; 24 h; SM minimal medium; subpopulation (auxotrophy): L
Method in brief: as §1

[5] = test system: Saccharomyces cerevisiae BY4741 SeMeCo community; assay: z-score of subpopulation abundance vs DMSO median, subpopulation auxotrophic for U; higher = larger share of this subpopulation than in DMSO controls; settings: 10 µM; 24 h; SM minimal medium; subpopulation (auxotrophy): U
Method in brief: as §1

[6] = test system: Saccharomyces cerevisiae BY4741 SeMeCo community; assay: z-score of subpopulation abundance vs DMSO median, subpopulation auxotrophic for H; higher = larger share of this subpopulation than in DMSO controls; settings: 10 µM; 24 h; SM minimal medium; subpopulation (auxotrophy): H
Method in brief: as §1

[7] = test system: Saccharomyces cerevisiae BY4741 SeMeCo community; assay: z-score of subpopulation abundance vs DMSO median, subpopulation auxotrophic for LU; higher = larger share of this subpopulation than in DMSO controls; settings: 10 µM; 24 h; SM minimal medium; subpopulation (auxotrophy): LU
Method in brief: as §1

[8] = test system: Saccharomyces cerevisiae BY4741 SeMeCo community; assay: z-score of subpopulation abundance vs DMSO median, subpopulation auxotrophic for LM; higher = larger share of this subpopulation than in DMSO controls; settings: 10 µM; 24 h; SM minimal medium; subpopulation (auxotrophy): LM
Method in brief: as §1

[9] = test system: Saccharomyces cerevisiae BY4741 SeMeCo community; assay: z-score of subpopulation abundance vs DMSO median, subpopulation auxotrophic for HM; higher = larger share of this subpopulation than in DMSO controls; settings: 10 µM; 24 h; SM minimal medium; subpopulation (auxotrophy): HM
Method in brief: as §1

[10] = test system: Saccharomyces cerevisiae BY4741 SeMeCo community; assay: z-score of subpopulation abundance vs DMSO median, subpopulation auxotrophic for HU; higher = larger share of this subpopulation than in DMSO controls; settings: 10 µM; 24 h; SM minimal medium; subpopulation (auxotrophy): HU
Method in brief: as §1

[11] = test system: Saccharomyces cerevisiae BY4741 SeMeCo community; assay: z-score of subpopulation abundance vs DMSO median, subpopulation auxotrophic for UM; higher = larger share of this subpopulation than in DMSO controls; settings: 10 µM; 24 h; SM minimal medium; subpopulation (auxotrophy): UM
Method in brief: as §1

[12] = test system: Saccharomyces cerevisiae BY4741 SeMeCo community; assay: z-score of subpopulation abundance vs DMSO median, subpopulation auxotrophic for HL; higher = larger share of this subpopulation than in DMSO controls; settings: 10 µM; 24 h; SM minimal medium; subpopulation (auxotrophy): HL
Method in brief: as §1

[13] = test system: Saccharomyces cerevisiae BY4741 SeMeCo community; assay: z-score of subpopulation abundance vs DMSO median, subpopulation auxotrophic for HLU; higher = larger share of this subpopulation than in DMSO controls; settings: 10 µM; 24 h; SM minimal medium; subpopulation (auxotrophy): HLU
Method in brief: as §1

[14] = test system: Saccharomyces cerevisiae BY4741 SeMeCo community; assay: z-score of subpopulation abundance vs DMSO median, subpopulation auxotrophic for HLM; higher = larger share of this subpopulation than in DMSO controls; settings: 10 µM; 24 h; SM minimal medium; subpopulation (auxotrophy): HLM
Method in brief: as §1

[15] = test system: Saccharomyces cerevisiae BY4741 SeMeCo community; assay: z-score of subpopulation abundance vs DMSO median, subpopulation auxotrophic for HUM; higher = larger share of this subpopulation than in DMSO controls; settings: 10 µM; 24 h; SM minimal medium; subpopulation (auxotrophy): HUM
Method in brief: as §1

[16] = test system: Saccharomyces cerevisiae BY4741 SeMeCo community; assay: z-score of subpopulation abundance vs DMSO median, subpopulation auxotrophic for LUM; higher = larger share of this subpopulation than in DMSO controls; settings: 10 µM; 24 h; SM minimal medium; subpopulation (auxotrophy): LUM
Method in brief: as §1

[17] = test system: Saccharomyces cerevisiae BY4741 SeMeCo community; assay: z-score of subpopulation abundance vs DMSO median, subpopulation auxotrophic for HLUM; higher = larger share of this subpopulation than in DMSO controls; settings: 10 µM; 24 h; SM minimal medium; subpopulation (auxotrophy): HLUM
Method in brief: as §1

## C=C[C@]1(C)C[C@@H](OC(=O)CS[C@@H]2C[C@H]3CC[C@@H](C2)N3C)[C@]2(C)[C@H](C)CC[C@]3(CCC(=O)[C@H]32)[C@@H](C)[C@@H]1O [Retapamulin]
[1]
  mean cell size: 12.42 ± 0.093
[2]
  z-score of prototroph abundance: -0.09
[3]
  z-score of subpopulation abundance: -0.9
[4]
  z-score of subpopulation abundance: -0.16
[5]
  z-score of subpopulation abundance: 0.79
[6]
  z-score of subpopulation abundance: -0.84
[7]
  z-score of subpopulation abundance: 1.21
[8]
  z-score of subpopulation abundance: 0.32
[9]
  z-score of subpopulation abundance: -0.99
[10]
  z-score of subpopulation abundance: 0.72
[11]
  z-score of subpopulation abundance: 0.21
[12]
  z-score of subpopulation abundance: -0.57
[13]
  z-score of subpopulation abundance: 0.45
[14]
  z-score of subpopulation abundance: -0.52
[15]
  z-score of subpopulation abundance: 0.06
[16]
  z-score of subpopulation abundance: 0.62
[17]
  z-score of subpopulation abundance: 0.65

## CCOc1cc(N)c(Cl)cc1C(=O)NCC1CN(Cc2ccc(F)cc2)CCO1 (stereo unspecified) [Mosapride]
[1]
  mean cell size: 12.5 ± 0.23
[2]
  z-score of prototroph abundance: 0.05
[3]
  z-score of subpopulation abundance: 0.39
[4]
  z-score of subpopulation abundance: -0.65
[5]
  z-score of subpopulation abundance: -0.39
[6]
  z-score of subpopulation abundance: 0.06
[7]
  z-score of subpopulation abundance: 0.77
[8]
  z-score of subpopulation abundance: -0.41
[9]
  z-score of subpopulation abundance: -0.23
[10]
  z-score of subpopulation abundance: 0.02
[11]
  z-score of subpopulation abundance: -0.47
[12]
  z-score of subpopulation abundance: -0.5
[13]
  z-score of subpopulation abundance: -0.42
[14]
  z-score of subpopulation abundance: 0.45
[15]
  z-score of subpopulation abundance: 0.4
[16]
  z-score of subpopulation abundance: -0.04
[17]
  z-score of subpopulation abundance: 0.05

## CCC(=O)c1c(O)cc(O)cc1O [Flopropione]
[1]
  mean cell size: 12.5 ± 0.18
[2]
  z-score of prototroph abundance: 0.7
[3]
  z-score of subpopulation abundance: 0.69
[4]
  z-score of subpopulation abundance: -0.09
[5]
  z-score of subpopulation abundance: -0.13
[6]
  z-score of subpopulation abundance: 0.18
[7]
  z-score of subpopulation abundance: -0.57
[8]
  z-score of subpopulation abundance: 0.21
[9]
  z-score of subpopulation abundance: 0.19
[10]
  z-score of subpopulation abundance: 1.06
[11]
  z-score of subpopulation abundance: 0.25
[12]
  z-score of subpopulation abundance: -0.4
[13]
  z-score of subpopulation abundance: -0.08
[14]
  z-score of subpopulation abundance: 0.03
[15]
  z-score of subpopulation abundance: -0.23
[16]
  z-score of subpopulation abundance: -0.46
[17]
  z-score of subpopulation abundance: -0.26

## COc1ccc(CCN(C)CCCC(C#N)(c2ccc(OC)c(OC)c2)C(C)C)cc1OC (stereo unspecified) [Verapamil HCl]
[1]
  mean cell size: 12.6 ± 0.13
[2]
  z-score of prototroph abundance: -0.19
[3]
  z-score of subpopulation abundance: 1.34
[4]
  z-score of subpopulation abundance: 0.1
[5]
  z-score of subpopulation abundance: 0.6
[6]
  z-score of subpopulation abundance: 0.46
[7]
  z-score of subpopulation abundance: -0.58
[8]
  z-score of subpopulation abundance: 0
[9]
  z-score of subpopulation abundance: -0.27
[10]
  z-score of subpopulation abundance: 0.54
[11]
  z-score of subpopulation abundance: 0.03
[12]
  z-score of subpopulation abundance: 0.26
[13]
  z-score of subpopulation abundance: 0.26
[14]
  z-score of subpopulation abundance: 0.44
[15]
  z-score of subpopulation abundance: 0.05
[16]
  z-score of subpopulation abundance: 0.79
[17]
  z-score of subpopulation abundance: 0.13

## COc1cc(NS(=O)(=O)c2ccc(N)cc2)nc(OC)n1 [SulfadiMethoxine sodium]
[1]
  mean cell size: 12.4 ± 0.15
[2]
  z-score of prototroph abundance: 0.53
[3]
  z-score of subpopulation abundance: 0.96
[4]
  z-score of subpopulation abundance: -0.99
[5]
  z-score of subpopulation abundance: -0.68
[6]
  z-score of subpopulation abundance: -0.13
[7]
  z-score of subpopulation abundance: -0.82
[8]
  z-score of subpopulation abundance: -0.45
[9]
  z-score of subpopulation abundance: 0.06
[10]
  z-score of subpopulation abundance: 0.29
[11]
  z-score of subpopulation abundance: -0.12
[12]
  z-score of subpopulation abundance: -0.28
[13]
  z-score of subpopulation abundance: -0.72
[14]
  z-score of subpopulation abundance: 0
[15]
  z-score of subpopulation abundance: -0.22
[16]
  z-score of subpopulation abundance: -0.37
[17]
  z-score of subpopulation abundance: -0.21

## O=c1n(CCCN2CCN(c3cccc(Cl)c3)CC2)nc2ccccn12 [Trazodone HCl]
[1]
  mean cell size: 12.6 ± 0.15
[2]
  z-score of prototroph abundance: -0.06
[3]
  z-score of subpopulation abundance: 2.19
[4]
  z-score of subpopulation abundance: -1.59
[5]
  z-score of subpopulation abundance: -0.6
[7]
  z-score of subpopulation abundance: -0.97
[8]
  z-score of subpopulation abundance: -0.41
[9]
  z-score of subpopulation abundance: 0.92
[10]
  z-score of subpopulation abundance: 0.33
[11]
  z-score of subpopulation abundance: 0.22
[12]
  z-score of subpopulation abundance: -0.82
[13]
  z-score of subpopulation abundance: -0.83
[14]
  z-score of subpopulation abundance: 0.04
[15]
  z-score of subpopulation abundance: 0.45
[16]
  z-score of subpopulation abundance: -0.51
[17]
  z-score of subpopulation abundance: -0.57
